Calls of active or inactive are those of the source. The calls were made as follows: active = hit-call score of the fitted dose curve at least 0.9, where 1 is the maximum; inactive = score below 0.9.

Read-out in this experiment: Transforming growth factor beta 1 (TGFb1), TGFB1 (gene 7040)
Put plainly: BSK_BE3C_TGFb1: BioMAP Diversity Plus: BE3C Assay for Transforming growth factor beta 1 (TGFb1) Biomarker Activity (AID 2283036). To be noted: primary human bronchial epithelial cells; actives raise or lower the signal. The method, then: BSK_BE3C is a cell-based, multiplexed-readout assay that uses bronchial epithelial cell, a human lung primary cell, with measurements taken at 24 hours after chemical dosing in a 96-well plate.BSK_BE3C_TGFb1 is an assay component measured in the BSK_BE3C assay. It measures TGF-b1 antibody related to regulation of gene expression using ELISA technology.Data from the assay component BSK_BE3C_TGFb1 was analyzed into 1 assay endpoint. This assay endpoint, BSK_BE3C_TGFb1, was analyzed with bidirectional fitting relative to DMSO as the negative control and baseline of activity. Using a type of binding reporter, gain or loss-of-signal activity can be used to understand changes in the signaling as they relate to the gene TGFB1. Furthermore, this assay endpoint can be referred to as a primary readout, because this assay has produced multiple assay endpoints where this one serves a signaling function. To generalize the intended target to other relatable targets, this assay endpoint is annotated to the growth factor intended target family, where the subfamily is transforming growth factor beta.
The levels of cell surface (or secreted, indicated by the prefix "s") biomarker endpoints were measured by ELISA. Overt cytotoxicity to cells in confluent adherent cultures (all systems other than the BT system) was assessed by measuring total protein levels using sulforhodamine B (SRB) staining in parallel cultures at the time of biomarker measurements, indicated as SRB endpoints. For proliferation assays for adherent cell types, individual cell types are cultured at sub-confluence and relative cell numbers quantified by SRB staining at time points optimized for each system (48 h: 3C and CASM3C systems; 72 h: BT and HDF3CGF systems; 96 h: SAg system). SRB was performed by staining cells with 0.1% SRB after fixation with 10% TCA and reading wells at 560 nm.Viability and proliferation of PBMC (T cells) was quantified by Alamar Blue reduction for the SAg and BT systems. For PBMC viability (referred to as PBMC Cytotoxicity within the assay endpoint names), cells were plated (75,000/well in a 96-well plate) and then chemical samples added for 1 h before addition of activators, SEB and TSST-1 (20 ng/mL final concentration each). Cells were incubated for 90 h. Then, Alamar Blue (20 uL/well) (Invitrogen, Cat DAL1100) was added for 6 h, and the plates were read with a fluorescence microplate reader at 546/580 nm (excitation/emission). For PBMC proliferation, cells were plated and activated as above but incubated for only 16 h prior to addition of Alamar Blue. Plates were read after 6 h.
`CCCCCCCCCC`: the outcome was inactive. On to `NC(=O)N1c2ccccc2C=Cc2ccccc21`, for which the outcome was inactive. Same read-out and setting: to `CC(C)c1nnc2ccc(-c3ocnc3-c3cc(F)ccc3F)cn12` belongs “inactive”. The same measure, in the same setting: to `CCCOc1ccc(S(=O)(=O)N2CCN(CC)CC2)cc1-c1nc2c(CC)n(Cc3ccccn3)nc2c(=O)[nH]1` belongs “inactive”.

`Cn1cc[nH]c1=S`: the outcome was inactive. Turning to `CC1(C)C(=O)N(Cl)C(=O)N1Cl`, the outcome was inactive.

Regarding `Cc1cccc(O)c1C`, the outcome was inactive. Regarding `Cn1c(=O)c2[nH]cnc2n(C)c1=O`, the result was inactive.

Turning to `CCCCCCOC(=O)CC(CC(=O)OCCCCCC)(OC(=O)CCC)C(=O)OCCCCCC`, the result was inactive. The same measure, in the same setting: to `O=C(O)[C@H](O)[C@@H](O)C(=O)O` belongs “inactive”.

For `CC[C@H](C)C(=O)O[C@H]1C[C@H](O)C=C2C=C[C@H](C)[C@H](CC[C@@H](O)C[C@@H](O)CC(=O)O)[C@H]21`, the result was inactive. On to `CC(=O)c1ccccc1`, for which the outcome was inactive. Still for that read-out and setting: the result for `CCCCC(CC)C(=O)OCCOCCOCCOC(=O)C(CC)CCCC` (stereo not given) reads “inactive”; that for `O=C(O)c1cccc(C[C@@H]2COc3ccc(OCc4nc5cc(F)ccc5s4)cc3[C@@H]2O)c1`, “inactive”. Regarding `CCCCCCCCCCCCCCCCOS(=O)(=O)O`, the AC50 was 16 µM (active). With `OC(Cn1cncn1)(Cn1cncn1)c1ccc(F)cc1F`, the result was inactive.

Take `O=C(O)c1ccc2c(c1)nc(C(=O)NC1CCN(C3CC3)CC1)n2Cc1cc(-c2ccc(Cl)s2)on1`: the result was inactive. The same measure, in the same setting: the result for `Nc1ccn([C@@H]2O[C@H](CO)[C@@H](O)[C@@H]2O)c(=O)n1` reads “inactive”; that for `CCCC(CCC)C(=O)O`, “inactive”; that for `C[C@@H](Oc1ccc(CNC(=O)c2cccnc2Oc2ccc3c(c2)OCO3)c(F)c1)C(=O)O`, “inactive”. With `c1ccc(C(O[C@@H]2CCCN(CCc3ccc4c(c3)OCO4)C2)c2ccccc2)cc1`, the result was inactive. The same measure, in the same setting: to `OCCOCCOCCO` belongs “inactive”; to `CC(C)C(=O)Nc1ccc([N+](=O)[O-])c(C(F)(F)F)c1`, “inactive”; to `CCCCCCCCN(C)C`, “inactive”. Take `CCOc1ccc2[nH]cc(C(=O)NCc3ccccc3)c(=O)c2n1`: the outcome was inactive. On the same count and under the same terms, the result for `COS(C)(=O)=O` reads “inactive”; that for `NC(=O)N(O)[C@@H]1COc2cc(OCc3ccccc3)ccc21`, “inactive”; that for `Cc1ccc(S(=O)(=O)NC(=O)NN2CCCCCC2)cc1`, “inactive”. Turning to `OC(CCl)CCl`, the outcome was inactive. The same measure, in the same setting: to `COCc1nnc(-c2ccc[n+]([O-])c2)n1-c1c(Cl)c(Cl)cc2[nH]c(=O)c(=O)[nH]c12` belongs “inactive”; to `Cc1ncc([C@@H](CCCCCCc2ccc3c(n2)NCCC3)CC(=O)O)cn1`, “inactive”; to `c1ccc2cc3ccccc3cc2c1`, “inactive”. Still for that read-out and setting: the result for `c1ccc2c(c1)-c1cccc3c1c-2cc1ccccc13` reads “inactive”; that for `CCCc1ccccc1`, “inactive”; that for `OCC(CO)(CO)CO`, “inactive”. Still for that read-out and setting: to `OCCNCCO` belongs “inactive”; to `O=S1(=O)CCCO1`, “inactive”; to `NNC(=O)c1ccncc1`, “inactive”. `CCCCCCCC1CCC(=O)O1` (stereo not given): the result was inactive. Still for that read-out and setting: the result for `NC(=O)NN=Cc1ccc([N+](=O)[O-])o1` reads “inactive”.

(Values after PubChem BioAssay (EPA / NIEHS).)
